Results on twelve compounds are retold here after PubChem BioAssay (NCI).

Some test systems named below: SK-MEL-2 melanoma; EKVX NSCLC; SN12C renal; UO-31 renal; TK-10 renal; ACHN renal; CAKI-1 renal; A498 renal; CCRF-CEM leukemia.
Common to all, as to assay: NCI-60 one-dose screen, 48 h (100 = growth as untreated, 0 = no growth, -100 = all killed)

“And” between values parts separate entries of the source, which are not always exact repeats. Equal entries are not always repeated. The panel holds about 83,000 compounds, 20% with a hit somewhere; the sample as a whole holds those more often.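 Cells were grown in 96-well plates and exposed to the test compound at a single concentration for 48 hours; results are reported as percent growth, with values below 10 considered active.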 The source made the active and inactive calls.

With `Cc1[nH]nc2ccc3nc(-c4cn[nH]c4C(F)(F)F)c4c(c3c12)CCCC4`, the growth is -68.2% (active) in the experiment on SK-MEL-2 melanoma (10 µM unless noted); -40.5% (active) in the experiment on EKVX NSCLC (10 µM unless noted); -22.4% (active) with SN12C renal (10 µM unless noted); -30.5% (active) with UO-31 renal (10 µM unless noted); -56.2% (active) in the experiment on TK-10 renal (10 µM unless noted); 1.85% (active) in the experiment with ACHN renal (10 µM unless noted). Besides, the growth in the experiment with CAKI-1 renal (10 µM unless noted) is -9.8% (active); in the experiment with A498 renal (10 µM unless noted), -61.1% (active); in the experiment with CCRF-CEM leukemia (10 µM unless noted), -12.1% (active).

For `COc1nc(N)ncc1-c1ccc2ncnc(N3CCc4cc(F)c(Cl)cc43)c2c1`, the growth in the experiment on SK-MEL-2 melanoma (10 µM unless noted) was 25.7% (inactive); with EKVX NSCLC (10 µM unless noted), 24.2% (inactive); with SN12C renal (10 µM unless noted), -40.9% (active); with UO-31 renal (10 µM unless noted) it was -32.4% (active); with TK-10 renal (10 µM unless noted) it was -50% (active); with ACHN renal (10 µM unless noted), -84.7% (active). Further, the growth is 4.22% (active) with CAKI-1 renal (10 µM unless noted), -15.6% (active) in the experiment on A498 renal (10 µM unless noted) and 61.6% (inactive) in the experiment on CCRF-CEM leukemia (10 µM unless noted).

With `O=C(Nc1nc2ccc([N+](=O)[O-])cc2s1)Nc1ccccc1F`, the growth with SK-MEL-2 melanoma (10 µM unless noted) was 6.45% (active); in the experiment on EKVX NSCLC (10 µM unless noted) it was 5.56% (active); with SN12C renal (10 µM unless noted), 2.55% (active); in the experiment with UO-31 renal (10 µM unless noted), 6.12% (active); with TK-10 renal (10 µM unless noted), 17.9% (inactive); in the experiment with ACHN renal (10 µM unless noted) it was 1.6% (active). The growth is -8.16% (active) in the experiment with CAKI-1 renal (10 µM unless noted), -18.3% (active) in the experiment with A498 renal (10 µM unless noted) and 15.5% (inactive) in the experiment with CCRF-CEM leukemia (10 µM unless noted).

As to `COc1c(B(O)O)cc(F)cc1-c1nc2ccc3[nH]ncc3c2c2c1COCC2`, the growth was 93.9% (inactive) in the experiment with SK-MEL-2 melanoma (10 µM unless noted); 75.3% (inactive) in the experiment with EKVX NSCLC (10 µM unless noted); 50.3% (inactive) with SN12C renal (10 µM unless noted); 55% (inactive) in the experiment on UO-31 renal (10 µM unless noted); 14.2% (inactive) in the experiment on TK-10 renal (10 µM unless noted); 36.4% (inactive) in the experiment with ACHN renal (10 µM unless noted). The growth with CAKI-1 renal (10 µM unless noted) is -12.1% (active); with A498 renal (10 µM unless noted) it was 106% (inactive); in the experiment on CCRF-CEM leukemia (10 µM unless noted) it was 19.1% (inactive).

As to `C/C(=N/O)c1ccc(NC(=O)CSc2nnc(-c3ccc(-c4nc5ccc(Cl)cc5[nH]4)cc3)o2)cc1`, the growth in the experiment with SK-MEL-2 melanoma (10 µM unless noted) was -26% (active); with EKVX NSCLC (10 µM unless noted), 13.4% (inactive); in the experiment with SN12C renal (10 µM unless noted) it was -33.9% (active); in the experiment with UO-31 renal (10 µM unless noted), 104% (inactive); in the experiment with TK-10 renal (10 µM unless noted) it was 99.5% (inactive); in the experiment with ACHN renal (10 µM unless noted) it was 45.5% (inactive). Moreover, the growth was 60.2% (inactive) with CAKI-1 renal (10 µM unless noted), 160% (inactive) in the experiment on A498 renal (10 µM unless noted) and 34.5% (inactive) in the experiment on CCRF-CEM leukemia (10 µM unless noted).

As for `CCN1C(=O)N(CC)C2NNC(Sc3c(C(=O)O)c4ccccc4n(CC(C)C)c3=O)=NC21` (stereo unspecified), the growth was 18.5% (inactive) in the experiment with SK-MEL-2 melanoma (10 µM unless noted); 38.5% (inactive) in the experiment with EKVX NSCLC (10 µM unless noted); 24.3% (inactive) in the experiment on SN12C renal (10 µM unless noted); 39.5% (inactive) in the experiment on UO-31 renal (10 µM unless noted); 52.7% (inactive) in the experiment with TK-10 renal (10 µM unless noted); 28.7% (inactive) in the experiment on ACHN renal (10 µM unless noted). Further, the growth with CAKI-1 renal (10 µM unless noted) is 46.1% (inactive); in the experiment with A498 renal (10 µM unless noted), 133% (inactive); in the experiment on CCRF-CEM leukemia (10 µM unless noted) it was 7.54% (active).

On to `O=C1C=CC(=CC=C2N(Cc3ccc4ccccc4c3)c3ccccc3N2Cc2ccc3ccccc3c2)C=C1`, for which the growth in the experiment on SK-MEL-2 melanoma (10 µM unless noted) was -12.8% (active) and -12.7% (active); in the experiment on EKVX NSCLC (10 µM unless noted), 33.7% (inactive) and 32.9% (inactive); in the experiment with SN12C renal (10 µM unless noted), 6.94% (active) and 13.3% (inactive); with UO-31 renal (10 µM unless noted) it was 103% (inactive) and 98.5% (inactive); in the experiment with TK-10 renal (10 µM unless noted), 63.6% (inactive) and 74% (inactive); in the experiment with ACHN renal (10 µM unless noted) it was 77.2% (inactive) and 78.6% (inactive). Besides, the growth with CAKI-1 renal (10 µM unless noted) was 77.6% (inactive) and 70.8% (inactive); with A498 renal (10 µM unless noted), 106% (inactive) and 109% (inactive); in the experiment with CCRF-CEM leukemia (10 µM unless noted), 21.7% (inactive) and 10.9% (inactive).

For `COc1ccc(-c2nc3ccc(-c4nnc(SCC(=O)Nc5ccc(/C(C)=N\O)cc5)o4)cc3[nH]2)cc1`, the growth with SK-MEL-2 melanoma (10 µM unless noted) is 76.2% (inactive); in the experiment on EKVX NSCLC (10 µM unless noted), 95.3% (inactive); in the experiment on SN12C renal (10 µM unless noted), 80.1% (inactive); with UO-31 renal (10 µM unless noted), 87.5% (inactive); in the experiment with TK-10 renal (10 µM unless noted) it was 111% (inactive); in the experiment on ACHN renal (10 µM unless noted), 85.9% (inactive). Moreover, the growth in the experiment with CAKI-1 renal (10 µM unless noted) was 96.1% (inactive); in the experiment with A498 renal (10 µM unless noted) it was 166% (inactive); in the experiment on CCRF-CEM leukemia (10 µM unless noted), 55.6% (inactive).

In the case of `CC/C(=C(\c1ccc(O)cc1)c1ccc(OCCNC)cc1)c1ccccc1`, the growth in the experiment on SK-MEL-2 melanoma (1 µM) is 95.1% (inactive); in the experiment with SK-MEL-2 melanoma (10 µM), 98.7% (inactive); in the experiment with EKVX NSCLC (1 µM), 98.9% (inactive); in the experiment on EKVX NSCLC (10 µM), 96.4% (inactive); with SN12C renal (1 µM), 101% (inactive); in the experiment on SN12C renal (10 µM) it was 73.8% (inactive). Also, the growth was 90.2% (inactive) in the experiment with UO-31 renal (1 µM); 62.7% (inactive) in the experiment with UO-31 renal (10 µM); 91.2% (inactive) in the experiment on TK-10 renal (1 µM); 94.5% (inactive) in the experiment with TK-10 renal (10 µM); 98.4% (inactive) in the experiment on ACHN renal (1 µM); 90.4% (inactive) in the experiment with ACHN renal (10 µM). The growth in the experiment on CAKI-1 renal (1 µM) is 98.9% (inactive); with CAKI-1 renal (10 µM), 85.3% (inactive); in the experiment on A498 renal (1 µM), 104% (inactive); in the experiment with A498 renal (10 µM) it was 91.2% (inactive); with CCRF-CEM leukemia (1 µM), 89.9% (inactive); in the experiment on CCRF-CEM leukemia (10 µM) it was 92.6% (inactive).

Turning to `N#CC1=C(c2cccs2)Nc2c(c(-c3ccccc3)nn2-c2ccccc2)C12C(=O)Nc1ccc(Br)cc12` (stereo unspecified), the growth was -17.2% (active) in the experiment with SK-MEL-2 melanoma (10 µM unless noted); 7.42% (active) in the experiment on EKVX NSCLC (10 µM unless noted); -13.7% (active) with SN12C renal (10 µM unless noted); 6.38% (active) in the experiment on UO-31 renal (10 µM unless noted); 12.1% (inactive) with TK-10 renal (10 µM unless noted); -11% (active) in the experiment on ACHN renal (10 µM unless noted). For the same compound, the results for the growth with CAKI-1 renal (10 µM unless noted), with A498 renal (10 µM unless noted) and in the experiment with CCRF-CEM leukemia (10 µM unless noted) were 9.64% (active), -10.8% (active) and 1.86% (active), respectively.

Consider `CC[C@]12C=CCN3CC[C@@]4(c5ccc(OC)cc5N(C)[C@H]4[C@@](O)(C(=O)OC)[C@@H]1OC(=O)CCCC[P+](c1ccc(F)cc1)(c1ccc(F)cc1)c1ccc(F)cc1)[C@@H]32`, for which the growth was -54% (active) in the experiment with SK-MEL-2 melanoma (10 µM unless noted); 53% (inactive) with EKVX NSCLC (10 µM unless noted); 10.6% (inactive) with SN12C renal (10 µM unless noted); 85.9% (inactive) in the experiment on UO-31 renal (10 µM unless noted); 70.2% (inactive) with TK-10 renal (10 µM unless noted); 103% (inactive) in the experiment on ACHN renal (10 µM unless noted). Besides, the growth is 73.2% (inactive) in the experiment on CAKI-1 renal (10 µM unless noted), 99.2% (inactive) in the experiment with A498 renal (10 µM unless noted) and 19.9% (inactive) in the experiment with CCRF-CEM leukemia (10 µM unless noted).

As to `CC/C(=C(\c1ccc(O)cc1)c1ccc(OCCN(C)C(=O)CCOCCNC(=O)c2ccc3c(c2)CN([C@@H]2CCC(=O)NC2=O)C3=O)cc1)c1ccccc1`, the growth with SK-MEL-2 melanoma (1 µM) is 103% (inactive); with SK-MEL-2 melanoma (10 µM), 101% (inactive); in the experiment on EKVX NSCLC (1 µM), 100% (inactive); with EKVX NSCLC (10 µM), 89.1% (inactive); in the experiment with SN12C renal (1 µM), 91.3% (inactive); with SN12C renal (10 µM), 95.7% (inactive). Moreover, the growth in the experiment with UO-31 renal (1 µM) was 91.9% (inactive); with UO-31 renal (10 µM), 89.9% (inactive); in the experiment on TK-10 renal (1 µM), 99% (inactive); in the experiment with TK-10 renal (10 µM), 88.5% (inactive); with ACHN renal (1 µM) it was 103% (inactive); in the experiment on ACHN renal (10 µM), 106% (inactive). For the same compound, the growth was 101% (inactive) in the experiment on CAKI-1 renal (1 µM); 94.5% (inactive) in the experiment with CAKI-1 renal (10 µM); 93.3% (inactive) with A498 renal (1 µM); 89.6% (inactive) in the experiment with A498 renal (10 µM); 24.5% (inactive) in the experiment with CCRF-CEM leukemia (1 µM); 26.1% (inactive) in the experiment with CCRF-CEM leukemia (10 µM).
